Source: PubChem BioAssay AID1508600 (Functional Genomics Laboratory (NCATS/FGL), 2020)
Screen size: about 53,000 sequences; about 3,700 (7%) were called active.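 How the source made its calls: active means gene knockdowns whose robust z-score for IL-1 alpha signal is at least 2 or at most -2, so actives lie on both sides; inactive means the rest.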 Many of the other results were omitted from the sample, so actives are more common in it than they were.

Test: Components of the Cytosolic LPS Sensing Pathway: Gene Identification via Genome-wide siRNA Screen;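 further: robust z of the log signal after scaling to non-targeting control siRNA wells of the plate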
Details: RAW264.7 macrophages, IL-1a HTRF, actives lie on both sides, screened at 100 nM (by protocol), cells primed 5 h with Pam3CSK4 first
In short: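 RAW264.7 mouse macrophages reverse-transfected with single siRNAs (100 nM final) for 48h, primed with Pam3CSK4 for 5 hours, then transfected with LipidA for 24 hour. Supernatant IL-1a read by HTRF; values normalized to negative-control median, log-transformed robust z-scores.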

z-score, inactive:
GCUCAAUUGUGGAGCAGUCTT against Cd5l -0.247
GCAAUCUCUCCUUUUGUGATT against Olfr1128 0.426
CCAAUGUUACGAGAAACUUTT against Smug1 1.02
CCGUGAUAAUGUAACACCUTT against Prtg 0.0383
GAUAAUGACCAGGCUACCATT against Magea7-ps 0.069
GGAUUGUUAGCAAAGAAAGTT against Aco1 -0.0776
CGGUCCCAAACGGUCAAGUTT against Tafa2 1.69
GGCGAUACUUGGAAAAAUCTT against Nln -0.508
GGGUAGAAUGACUUUGGCCTT against Cldn2 1.19
GGGCAGCUACGUCAUUAAGTT against Prkg2 -0.442
UUAAGCCGCUUUUGAAGCUTT against Olfr1200 0.812
CCACUAUGGCGACCAGAUUTT against Mfap2 0.0375
GGACAAAAUAAUGCUUUCUTT against Cnnm1 0.0436
GGUGAAACUAAAAAUGGUCTT against Egfl6 -1.07
CGACGAACCUGAGUAUAUUTT against Canx -0.0578
GGAACAGUGCUUGUAUCAGTT against Clasrp 0.675
GGAGACAGUGGUAUUUUGATT against Birc5 0.468
GGUCAUAAGAAGCUCAAGATT against Serpinb9d 0.268
CGGAUCCUACGGAAUUACGTT against Fpgs 0.99
CCACGGUUAUGAUGACGACTT against Dyrk1b 1.89
GGAAUUCUUAGCCAAUGCCTT against Gas2l1 0.396
GGGCAAUGUUUGUCACUAATT against Akr1b10 1.55
GCAGGUUGCACCAUGUAGATT against Slc25a42 0.701
GGACAAAUUGUAUGGCGAATT against Hecw2 -0.402
GGAAAGGAAUCCAAAAAUCTT against Lias -0.42
CGGCAAGAUGUCUACUAACTT against Wdtc1 0.655
GGAGUGAAAUAUGGAGUUGTT against Dhrs7b 0.787
CGGAUGUGGGCAUUCGUUATT against Fbxl7 0.421
CCAUAUAGCCUCAAAAUCGTT against Acat2 -0.395
CCCAGGUAGAGACAUUGCUTT against 6330444E15Rik -1.89
GCUAAAAAUAAACAGUCGGTT against Pus10 -0.642
CGGGUUCUACUAUCAUGCATT against Ltbp4 0.259
CGGCGUGUUUAUUUGCUAUTT against Rab27a -1.38
GGGAUUAAUAUCAUACCGATT against Slc30a5 -1.33
GCUGCACGUGAUCAUGGAUTT against Accs 0.852
GGUCUACCAUGACACACGUTT against Prrg2 0.519
GAUUUAGCUUGGUGAACCGTT against Thoc6 0.754
GCAGACAGAAGAACACCAGTT against 1700024G13Rik -0.177
CCCACAGAAUCACUCCAAGTT against Utp14a -0.211
GGAAAACAAGACUUCAAUCTT against Gypa 0.369
GGGACGACUCUUUCUUAUGTT against Olfr1264 0.822
GCCAACUAGAAAACAACUGTT against Pdzd11 1.6
GGACGAAGACACCAAAGUGTT against Camk2a -1.31
GCUGUUUAUCUAGCUGUUATT against Mmp8 0.782
GGGUAAAGGAGAUUGUGAUTT against Ppfibp2 -0.103
GGUUGUGCCAGAGGAGAUUTT against Scrib 0.963
GCUUAUUCCCAGGAGACCATT against Dmrtc2 -0.764
GGAUCAUGCAGACAUGCUGTT against Ggcx -0.278
CCUUAGGAUAGAAACAAAGTT against Mypn 1.01
CCUGUAAGGUCUCUAGCAUTT against Exosc1 1.53
GGAAUGUUUCUUUAUCACATT against Slc35e4 -0.837
GCCUUAGGCAUUUAGAUUUTT against Zbed4 1.33
GCUUAACUAGUAUCCUAUGTT against Tas2r135 -0.228
CCAAUCGGUGAUCAAGAAATT against Tfap2e -0.525
GGGAAGAGCAUGUUUGCUGTT against Surf4 0.982
GCCUAAGCCUACCAAACGATT against Ints3 0.0965
GCAAGAUACUGACCACUAGTT against Krt25 0.14
CGAGCAAGCUUCUACAUACTT against AI182371 0.438
GCAUAGCAGGAAGGCCUUGTT against Htr6 0.183
GGCAAUUUGGAUACCAGGATT against Zfp24 -0.563
GUACAUUUGCUGGAGCCUCTT against Hps6 0.395
GGCACCCAUUCCUAAAAUGTT against Hmgn5 -0.929
GGAGAAAGCAGAAAUUGAATT against Mfap1a -1.31
GCGAAGCGAAUCCUUUUUCTT against Fosl2 0.0982
GGUAUUGUGGCCAGUAUUUTT against Ptdss2 0.185
CGUUUAUUGUAACCAGAAUTT against Fam168b 0.263
GCAUCGCAUUUAAAUAGAATT against 4833408A19Rik 0.965
GGAGGUCCCUUCUUCAGCUTT against Zfp410 -1.19
GCGGUCACACCAAAAGUCATT against Olfr1466 -1.56
GCAUCAAUUGUCAGGAAAUTT against Rev3l 0.807
GGCCAUCCAUUGAAGACAUTT against Stk-ps2 1.05
CCUAGUAGCCGAGAAACAUTT against Olfr1137 -0.705
GCCAAGGUGGAAUUUUUGGTT against Gpx8 0.139
GGUUGAAACGAGUUUUGAATT against Zbtb5 0.00556
GGAGGAGUAUGUUAAGGCCTT against Myh6 0.193
CCCAACAUAUUUUUUAGCATT against Hmgcll1 -0.506
GGGCCAGAAGAAGAGUCGATT against Mllt6 -0.304
GCCAUGUUUAAGCAAUUGUTT against Vsx1 -0.575
CGACAAACUACAUAGCAGATT against Brms1 0.823
GCCCACUCACACCUAUUCUTT against Olfr1388 0.406
GGACAAAGCUAUUGGGAUUTT against Olfr402 1.45
GGACUUGAAGAACUGUUAUTT against Hspa13 -0.0642
GCCCAAUCAAAAAAUGGUGTT against Zyx -0.0505
GGUUAUAUUAUGUAGCCUATT against Klf17 0.332
GGAAGUCUUAGAAGUAGCCTT against Diaph3 0.691
GGGUAGUUAUGACUAAAUUTT against Etl4 1.31
GCCAAGAGUUUGAUAUAUATT against Plekhg3 1.79

z-score, active:
GCAUUUGUGGCCUAUGCUCTT against Naprt -2.16
GGAACUGAUGAUGGACCAGTT against Slc4a1 3.39
GGAAGAGGAAAUCACCACATT against Clec11a -2.16
GGUGCCCAUGCUUGUAGGATT against Cstdc1 2.03
GGACGGUGACCUGUAUGAUTT against Cpxm1 -2.4
CGAUUUCCCAAGUUAUUACTT against Nxf1 -2.26
GCUUUGGUGCACUUGCUUUTT against Akr1c13 2.2
GCCUCUAUAUCUUUCACUGTT against Olfr1209 -2.16
GAUAUGUGCACAAUUCUGCTT against Vmn1r201 -2.3
CCCUCGUCUGAAAUGGAAATT against Nploc4 -2.02
GGACAAAUACCACAAGUUGTT against Simc1 2.13
GGGUUUCAUUAAAUUUCCUTT against Cyp2g1 -2.06
GGAUGAAAGCAAAGACAAGTT against Zscan21 2.63
GGGACAAGUUCAUCUGAUATT against Rin1 2.06
GGAACUCCAGCUUUUGGUCTT against Sox13 2.51
CCUAUGCAUCCCUGACUACTT against Tmem126b 5.07
GGCCUUCCUUGACCAAUCUTT against Ren1 -2.11
GGAGCUGUAUGAGAUAGAGTT against Zfp566 4.15
GGCAUUGCUGACUACAAACTT against Tcn2 2.15
GCUAGGACUACAGCUGGGATT against Snrnp48 -2.56
